# SKKanGAS inh: inhibitors of SKKanGAS S. pyogenes growth in kanamycin (SK-promoter or general growth effect) | inhibition, % at 7.5 µM | BacTiter-Glo, 6 h | 1.3% of 300,000 active | AID 1662;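 active means mean replicate score, as percent of positive control median, at least 50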;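 further: strain carries kanamycin resistance gene driven by streptokinase promoter and grows in 40 µg/ml kanamycin; loss of luminescence reflects streptokinase promoter inhibition or plain growth inhibition; 0% = median of DMSO wells and 100% = positive control at its reference dose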
# tim10-1 inh: inhibits growth of tim10-1 mutant yeast | AID 463190 | 2.2% of 330,000 active | inhibition, % at 20 µM | S. cerevisiae tim10-1 ts strain growth, BacTiter-Glo, 24 h;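 active means inhibition of at least 40%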;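 further: mutant grown at 25 °C; 0% = DMSO wells with yeast and 100% = wells holding no yeast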
# tim23-1 inh: inhibits growth of tim23-1 mutant yeast. inhibition, % at 20 µM. 1.3% of 330,000 active. S. cerevisiae tim23-1 growth, BacTiter-Glo luminescence, 24 h. AID 463212;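 active means growth inhibition of the mutant yeast at or above 50%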;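 further: temperature-sensitive mutant grown at 25 °C; plate controls were DMSO-treated mutant yeast for no effect and medium wells lacking yeast for full effect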
# PfHsp90 set2: reduces growth (ATP signal) of yeast expressing P. falciparum Hsp90. S. cerevisiae expressing PfHsp90, BacTiter-Glo ATP, 48 h; yeast lacking PDR1 and PDR3 efflux regulators. inhibition, % at 9.4 µM. 0.32% of 310,000 active;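 active means every replicate shows inhibition above about 80%, whatever the replicate mean, limit read from the data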;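 further: 0% = DMSO neutral controls and 100% = 20 µM radicicol positive controls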
# TIM10 inh: TIM10 yeast growth inhibition; S. cerevisiae TIM10 strain growth, BacTiter-Glo luminescence, 24 h; inhibition, % at 10 µM; 1.4% of 330,000 active;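 active means inhibition of 40% or more at the single tested concentration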;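 further: wild-type TIM10 isogenic control strain grown at permissive 25 °C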
# NALP3 yeast inh: blocks the NALP3 inflammasome reconstituted in yeast. Yeast reconstituted NLRP3/ASC/caspase-1, beta-gal luminescence, 24 h. inhibition, % at 10 µM. 0.39% of 330,000 active. AID 2825;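 active means inhibition of 50% or more; inactive means inhibition below 50%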;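 further: plate controls were induced DMSO wells for no effect and uninduced yeast grown without galactose for full effect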
# tim10-1 confirm: tim10-1 yeast growth inhibition, confirmed | inhibition, % at 20 µM | S. cerevisiae tim10-1 ts strain growth, BacTiter-Glo, 24 h | shares compounds with tim10-1 inh | 56% of 7,400 active;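 active means inhibition of yeast growth at or above a set limit in either of two repeat tests at 20 µM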;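 further: tim10-1 mutant grown at permissive 25 °C to find synthetic lethal compounds; 0% = DMSO yeast wells and 100% = medium wells without yeast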
# TIM10 conf: TIM10 yeast growth inhibition, confirmed; shares compounds with TIM10 inh; AID 463215; S. cerevisiae tim10 strain growth, BacTiter-Glo luminescence, 24 h; inhibition, % at 10 µM; 63% of 4,600 active;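 active means inhibition of yeast growth at or above a set limit in either of two replicates at 10 µM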;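 further: this counterscreen used the strain with wild-type TIM10; 0% = yeast with DMSO and 100% = medium wells lacking yeast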
# * = called active by the depositor; ? = inconclusive; nt = no result shown. Only some compounds are listed: those with a hit (about 4.6% of all), similar ones and a draw of the others.
SMILES,SKKanGAS inh,tim10-1 inh,tim23-1 inh,PfHsp90 set2,TIM10 inh,NALP3 yeast inh,tim10-1 confirm,TIM10 conf
O=C(NC(=S)N(Cc1ccccc1)Cc1ccccc1)c1ccccc1F,94*,50*,32,-23,59*,34,38*,44*
CN(CC(=O)Nc1ncn[nH]1)S(=O)(=O)c1ccc(Br)cc1,-6,14,6,-6,-5,9,nt,nt
CCN(C(=O)CSc1nc2ccccc2c(=O)n1CCOC)C1CCS(=O)(=O)C1 (stereo not drawn),-2,4,6,-9,3,-7,nt,nt
CCc1ccccc1NC(=O)CSc1nc2n[nH]c(C)c2c(=N)n1-c1cccc(OC)c1,23,23,29,-5,13,-7,nt,nt
CCOC(=O)N1CCN(C(=O)COC(=O)C2CCN(S(=O)(=O)c3c(C)c(C)cc(C)c3C)CC2)CC1,22,14,19,8,13,-9,nt,nt
Cc1cc(N)n2nc(C)c(-c3ccccc3)c2n1,13,nt,nt,16,nt,nt,nt,nt
CN(C)c1ccc(C(c2ccc(N(C)C)cc2)c2ccc([N+](=O)[O-])cc2)cc1,3,10,24,31,10,6,nt,nt
CC(C)C(NC(=O)c1ccc(C(C)(C)C)cc1)C(=O)NCc1ccccn1 (stereo not drawn),nt,15,29,4,16,8,nt,nt
Cc1onc(-c2ccccc2)c1C(=O)NC(=S)Nc1sc2c(c1C#N)CCCC2,21,42*,40,-6,54*,36,28,33*
CC(C)(C)c1cnnn1-c1ccc(NC(=O)c2ccc(Br)o2)cc1,-6,47*,37,-8,47*,8,42*,39*
O=C(Nc1cccc(NC(=O)c2ccc([N+](=O)[O-])o2)c1)c1ccco1,?,72*,11,6,67*,7,66*,67*
CCN(CC)c1ncnc2c1ncn2Cc1c(Cl)cccc1Cl,21,50*,41,-7,42*,9,37*,-8
CCn1c(=O)c(C(=O)NCc2ccc(Cl)cc2)c(O)c2ccccc21,1,-21,11,-2,-3,6,nt,nt
CCCc1[nH]nc2c1C(c1cn[nH]c1-c1ccc(F)cc1)C(C#N)=C(N)O2 (stereo not drawn),-15,44*,44,-12,41*,-11,48*,34*
N#Cc1cccc2c1-c1ccccc1/C2=N/NC(N)=S,22,52*,40,-9,47*,21,41*,56*
CCOc1ccccc1N1CCN(C(=O)c2ccc(OCC(=O)N3CCOCC3)c(OC)c2)CC1,-4,-14,-23,-10,3,3,nt,nt
CCOc1cc(/C=C/C(=O)OCC(=O)NC2CCS(=O)(=O)C2)ccc1OCc1ccccc1 (stereo not drawn),nt,18,8,-5,3,30,nt,nt
Cc1cccc(N2C(=O)CC(Sc3ccccc3C(=O)O)C2=O)c1 (stereo not drawn),-1,49*,34,1,41*,18,46*,15
COc1cc(/C=N/NC(=O)c2sc3nc(C)cc(C)c3c2N)ccc1O,4,12,3,20,8,-6,nt,nt
O=C(NC1=NCCS1)c1sc2cc(Cl)cc(Cl)c2c1Cl,-9,50*,43,0,45*,27,25,6
Cc1ccc(OC(F)F)c(NC(=O)Nc2cccc(C(F)(F)F)c2)c1,39,47*,38,-15,51*,-2,45*,58*
O=C1N/C(=C\c2ccc(O)cc2)C(=O)c2ccccc21,-5,55*,40,nt,48*,7,42*,36*
COc1ccc(Cn2c(-c3ccc(Br)cc3)c[n+]3ccccc23)cc1,-3,48*,8,8,55*,18,30*,25
Cc1cccc2cccnc12,nt,-15,-7,13,-5,7,nt,nt
Cc1ccc(Nc2cc(C)nc(-c3ccccc3O)n2)cc1,17,58*,40,nt,53*,9,59*,48*
SMILES,SKKanGAS inh,tim10-1 inh,tim23-1 inh,PfHsp90 set2,TIM10 inh,NALP3 yeast inh,tim10-1 confirm,TIM10 conf
CCOC(=O)N1CCC(NCc2c(C(=O)N(C)Cc3ccccc3)nc3ccccn23)CC1,-14,13,16,21,-10,-11,nt,nt
Cc1ccc(S(=O)(=O)CCC(=O)OCC(=O)c2cc(C)ccc2C)cc1,2,-2,3,-5,-2,6,nt,nt
Cc1ccc2c(c1)-n1c(nc3cc(F)ccc3c1=O)C(Cc1ccc(O)cc1)NC2=O (stereo not drawn),nt,-4,-14,nt,4,-15,nt,nt
CC(C)COC(=O)c1ccc2c(c1O)C(=O)c1ccccc1C2=O,90*,58*,49,-66,47*,48,42*,40*
Clc1ccc(-c2nnn(Cc3nc4ccccc4s3)n2)cc1,1,25,8,5,1,34,nt,nt
C[C@H]1CCC[C@]2(C)C[C@H]3OC(=O)C(CN4CCCCCC4)[C@H]3C=C12 (stereo partly drawn),-1,44*,44,-21,42*,25,41*,49*
Cc1ccc(S(=O)(=O)N2CCC(C(=O)OCc3ccc([N+](=O)[O-])cc3)CC2)cc1,-1,37,32,9,40,17,nt,nt
N#C/C(=C/c1ccc(N2CCCCC2)o1)c1cccc(F)c1,-29,55*,38,-33,46*,5,51*,28
Cc1cccc(NC(=O)c2ccc([N+](=O)[O-])cc2Cl)n1,-10,10,14,-18,10,14,nt,nt
CCOC(=O)CNC(c1ccccc1)c1cc(Br)ccc1NC(=O)CCN1CCOCC1 (stereo not drawn),-6,45*,-13,nt,55*,45,40*,40*
Cc1ccc(Sc2ncccc2C(N)=O)cc1,-3,-12,-10,4,-14,21,nt,nt
CCN(CC(=O)Nc1ccc(S(=O)(=O)N2CCCC2)cc1)CC(=O)Nc1ccccc1C(F)(F)F,nt,22,22,nt,14,23,nt,nt
C=CCn1c(-c2cccs2)nc2ccccc21,nt,4,10,-4,-14,26,nt,nt
CC[n+]1c(C)sc2c3ccsc3ccc21,3,38,12,11,10,23,nt,nt
CC1CC(C)CN(S(=O)(=O)c2ccc(C(=O)Nc3nnc(C4CC4)o3)cc2)C1 (stereo not drawn),68*,47*,45,0,27,15,10,nt
CN(C(=O)CSc1n[nH]c(-c2cccs2)n1)C1CCS(=O)(=O)C1 (stereo not drawn),2,-7,6,2,-1,5,nt,nt
CCOC(=O)Cc1csc(Nc2ccc(Cl)cc2)n1,-19,52*,40,-5,48*,-52,41*,36*
COC(=O)[C@]1(C)N[C@H](CN(C)C(=O)Nc2ccccc2)[C@@H]2C(=O)N(Cc3ccccc3)C(=O)[C@@H]21,nt,8,9,-4,-3,9,nt,nt
